± gives the standard deviation of the averaged measurements.
Tests used:
Experiment in all cases: cell viability (% of vehicle); higher = less cytotoxic
[1] = test system: HCI01 (cells of a triple-negative basal-like breast cancer xenograft); settings: 1 µM; 72 h
[2] = test system: UCD52 (cells of a triple-negative basal-like breast cancer xenograft); settings: 1 µM; 72 h
[3] = test system: WHIM2 (cells of a triple-negative basal-like breast cancer xenograft); settings: 1 µM; 72 h
[4] = test system: WHIM30 (cells of a triple-negative basal-like breast cancer xenograft); settings: 1 µM; 72 h
[5] = test system: HCI01; settings: 10 µM; 72 h
[6] = test system: HCI03 (cells of an ER-positive luminal breast cancer xenograft); settings: 10 µM; 72 h
[7] = test system: HCI09 (cells of a triple-negative luminal androgen receptor type breast cancer xenograft); settings: 10 µM; 72 h
[8] = test system: HCI11 (cells of an ER-positive luminal breast cancer xenograft); settings: 10 µM; 72 h
[9] = test system: HCI13 (cells of an ER-positive luminal breast cancer xenograft); settings: 10 µM; 72 h
[10] = test system: UCD52; settings: 10 µM; 72 h
[11] = test system: WHIM2; settings: 10 µM; 72 h
[12] = test system: WHIM30; settings: 10 µM; 72 h
[13] = test system: HCI16 (cells of a triple-negative basal-like breast cancer xenograft); settings: 10 µM; 72 h

Compound | cell viability [1] | cell viability [2] | cell viability [3] | cell viability [4] | cell viability [5] | cell viability [6] | cell viability [7] | cell viability [8] | cell viability [9] | cell viability [10] | cell viability [11] | cell viability [12] | cell viability [13]
CN1CCC(COc2cnc(-c3cccc(Cn4nc(-c5cccc(C#N)c5)ccc4=O)c3)nc2)CC1 | 83.2 | 79.2 | 97.8 | 79.6 | 87.4 ± 46 | 45.7 | 15.5 ± 4.2 | 57.6 | 72.4 ± 35 | 28 ± 5.6 | 34.3 ± 2.1 | 65.8 ± 4.3 | 
COC(=O)NC(C(=O)N1CCCC1c1ncc(-c2ccc(-c3ccc(-c4cnc(C5CCCN5C(=O)C(NC(=O)OC)C(C)C)[nH]4)cc3)cc2)[nH]1)C(C)C (stereo not drawn) | 85.1 | 82.6 | 93.7 | 82.8 | 79.8 ± 2.9 | 99.6 | 42.7 ± 35 | 72.6 | 131 ± 110 | 62.3 ± 1.2 | 58.8 ± 6.8 | 102 ± 11 | 87.2
NC(=O)c1ncn(C2OC(CO)C(O)C2O)n1 (stereo not drawn) [Ribavirin] |  |  |  |  | 72.7 ± 49 | 148 | 92.7 ± 2.2 | 93.7 | 118 ± 9.9 | 96.4 ± 6.9 | 99.1 ± 46 |  | 110
CCN1CCN(C(=O)NC(C(=O)NC2C(=O)N3C(C(=O)O)=C(CSc4nnnn4C)CSC23)c2ccc(O)cc2)C(=O)C1=O (stereo not drawn) [Cefoperazone] |  |  |  |  | 110.1 ± 0.54 | 158 | 120 ± 16 | 132 | 174 ± 9.6 | 131 ± 18 | 108 ± 22 |  | 104
COC(c1ccccc1)(c1ccccc1)C(Oc1nc(C)cc(C)n1)C(=O)O (stereo not drawn) [Ambrisentan] |  |  |  |  | 79.8 ± 52 | 128 | 92.8 ± 15 | 84 | 94.1 ± 1.8 | 74.7 ± 11 | 107 ± 16 |  | 106
CC(C)(C)C(=O)OCOP(=O)(COCCn1cnc2c(N)ncnc21)OCOC(=O)C(C)(C)C [Adefovir Dipivoxil] |  |  |  |  | 109 ± 43 | 148 | 62.7 ± 38 | 105 | 43.6 ± 9.2 | 101 ± 9.6 | 50.6 ± 3.7 |  | 129
COc1cccc2c1C(=O)c1c(O)c3c(c(O)c1C2=O)CC(O)(C(=O)CO)CC3OC1CC(N)C(O)C(C)O1.Cl (stereo not drawn) [Epirubicin HCl] | 105 | 35.9 | 22.2 | 46.4 | 56.2 ± 19 |  | 26.2 ± 13 | 50.5 |  | 22.7 ± 4 | 29.1 ± 15 | 50.8 ± 12 | 35.4
CC1CCN(C(=O)CC#N)CC1N(C)c1ncnc2[nH]ccc12.O=C(O)CC(O)(CC(=O)O)C(=O)O (stereo not drawn) |  |  |  |  | 188 ± 8.3 | 151 | 77.7 ± 1.5 | 115 | 104 ± 9.7 | 109 ± 21 | 87.9 ± 3 |  | 141
C1=C\COCc2cc(ccc2OCCN2CCCC2)Nc2nccc(n2)-c2cccc(c2)COC/1 [Pacritinib] | 70.5 | 49.1 | 77.3 | 47.3 | 28.9 ± 7.5 |  | 25.9 ± 3.1 | 131 | 50.7 ± 7 | 35.1 ± 1.6 | 49.9 ± 4.6 | 50.7 ± 17 | 133

From the supplement of paper PMC6992640
